Test in all cases: NCI-60 one-dose screen, 48 h (100 = growth as untreated, 0 = no growth, -100 = all killed)
Holding throughout (conditions): 10 µM unless noted

Assay [1] concerns HCT-15 colon.
Assay [2] concerns HT29 colon.
In assay [3] the test system is SNB-75 CNS.
Assay [4] deals with SNB-19 CNS.
For assay [5], the system named is U251 CNS.
For assay [6], the system named is PC-3 prostate.
In assay [7] the test system is SK-MEL-5 melanoma.
In assay [8] the test system is UACC-62 melanoma.
Assay [9] concerns LOX IMVI melanoma.
Assay [10] deals with SK-MEL-2 melanoma.
In assay [11] the test system is EKVX NSCLC.
The subject of assay [12] is SN12C renal.
The test system of assay [13] is UO-31 renal.
In assay [14] the test system is TK-10 renal.
For assay [15], the system named is ACHN renal.
Assay [16] has as its system CAKI-1 renal.
The test system of assay [17] is A498 renal.
In assay [18] the test system is CCRF-CEM leukemia.
Assay [19] relates to MOLT-4 leukemia.
Assay [20] has as its system SK-MEL-28 melanoma.

Compounds without any hit were thinned out: in the full panel of roughly 83,000, 20% have a hit.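 Activity criterion: percent growth below 10, measured after cells in 96-well plates were exposed to a single compound concentration for 48 hours.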 Values without a mark were called inactive. Activity calls are given as the source filed them.

On to `O=S(=O)(NCCCNc1nccc(-c2[nH]c(-c3ccccc3)nc2-c2ccc(Cl)c(O)c2)n1)c1cccc(F)c1`, for which the growth was 38.6% in assay [1]; 61.7% in assay [2]; 104% in assay [3]; 82.9% in assay [4]; 64.4% in [5]; 46.8% in assay [6]. Also, the growth is 23.5% in assay [7]; 19.3% in assay [8]; 39.8% in assay [9]; 18.5% in assay [10]; 65.2% in assay [11]; 68.2% in assay [12]. Also, the growth in assay [13] is 56.6%; in assay [14], 98.2%; in assay [15], 57.2%; in assay [16], 56.1%; in [17], 101%; in [18], 32.9%. In [19], the growth is 40.3%.

As to `CN1CCN(c2nc(-c3csc(-c4ccccc4)n3)cc3ccccc23)CC1`, the growth is -48.6% (active) in [1]; -52% (active) in assay [2]; 70.5% in assay [3]; 66.1% in assay [4]; 36.7% in [5]; 28.9% in [6]. For the same molecule, the growth was 58.7% in assay [7]; -38.4% (active) in assay [8]; -80.7% (active) in [9]; -25.2% (active) in [20]; 63.5% in assay [11]; 50.2% in assay [12]. Besides, the growth in [13] was 43.6%; in assay [14], 73.3%; in [15], 16.1%; in assay [16], 21.2%; in assay [18], 14.2%; in assay [19] it was 4.08% (active).

With `Nc1nc(-c2cccc([N+](=O)[O-])c2)c(N=Nc2ccccc2)s1`, the growth in [1] is 38.3%; in [2], 61.3%; in assay [3], 63.2%; in assay [4] it was 81.2%; in assay [5], 54.3%; in [6], 51.2%. Besides, the growth in assay [7] was 42.5%; in [8], 64%; in assay [9], 53.5%; in assay [20] it was 65%; in assay [11], 51.8%; in assay [12] it was 71%. Besides, the growth in [13] was 62.2%; in assay [14] it was 81.7%; in assay [15], 63.2%; in assay [16] it was 39.3%; in [18] it was 48.4%; in assay [19], 50.8%.

Regarding `COc1ccc(NC(=O)CSc2nnc(-c3ccc4nc(-c5ccc(OC)c(OC)c5)[nH]c4c3)o2)cc1OC`, the growth in assay [1] was 108%; in assay [2], 105%; in assay [3], 100%; in assay [4], 113%; in assay [5] it was 112%; in [6], 102%. Further, the growth is 88.3% in assay [7]; 92% in assay [8]; 98% in assay [9]; 103% in assay [10]; 107% in assay [11]; 100% in [12]. For the same molecule, the growth in assay [13] was 73.5%; in assay [14], 117%; in assay [15] it was 94.2%; in assay [16] it was 94.7%; in [17] it was 93.3%; in assay [18], 86%.

As for `COc1cc(OC)c(S(N)(=O)=O)cc1C(=O)/C=C/c1ccc(Cl)cc1`, the growth is -41.6% (active) in assay [1]; 6.08% (active) in assay [2]; 27.1% in assay [3]; 15.8% in assay [4]; 3.73% (active) in assay [5]; 28.2% in [6]. The growth in assay [7] is 5.34% (active); in assay [8] it was 18.6%; in [9], -50.4% (active); in assay [20] it was 30.5%; in assay [11], 29.8%; in [12], 16%. The growth in [13] was 7.22% (active); in assay [14], -5.25% (active); in assay [15] it was 11.6%; in assay [16], 21.5%; in assay [18], 1.6% (active); in assay [19] it was 3.62% (active).

As to `Cc1cc(-c2ccc(Cl)cc2)n(Cc2nnc(SCC(=O)Nc3ccc(S(N)(=O)=O)cc3)n2C2CCCCC2)n1`, the growth in assay [1] is 98.4%; in [2], 108%; in assay [3] it was 118%; in assay [4] it was 97.6%; in assay [5], 101%; in assay [6], 101%. Besides, the growth in [7] was 100%; in [8], 99.2%; in [9], 101%; in [10], 106%; in assay [11], 103%; in [12], 105%. The growth in assay [13] was 82.3%; in assay [14], 106%; in assay [15] it was 104%; in assay [16], 99.4%; in [17], 111%; in assay [18] it was 114%. For the same molecule, the growth in assay [19] is 141%.

For `CCOC(=O)c1c(Nc2ccccc2)nn2c(-c3ccc(Cl)cc3)ccnc12`, the growth is 77.8% in assay [1]; 83.7% in assay [2]; 88% in assay [3]; 72.1% in assay [4]; 81.5% in assay [5]; 80.5% in assay [6]. The growth is 80.2% in assay [7]; 82.8% in assay [8]; 64.5% in [9]; 87.2% in assay [20]; 88.9% in [11]; 64.8% in assay [13]. Besides, the growth in assay [14] was 98.1%; in [15], 47.2%; in assay [16], 56.1%; in [18], 16.2%; in assay [19] it was 86%.

As to `CCOC(=O)c1c(Nc2ccccc2)nn2c(-c3ccc(OC)cc3)ccnc12`, the growth is 48.6% in assay [1]; 74.9% in assay [2]; 82.7% in assay [3]; 109% in assay [4]; 89.2% in assay [5]; 99.2% in [6]. Also, the growth in assay [7] is 71.3%; in [8] it was 95.1%; in assay [9] it was 80.3%; in [20] it was 89.9%; in assay [11], 99.6%; in assay [12], 93.5%. Moreover, the growth in [13] is 85.7%; in [14], 100%; in assay [15] it was 83.8%; in assay [16] it was 78%; in [18], 74.1%; in [19], 82.5%.

Turning to `c1cc(-c2nc3ccc4[nH]ncc4c3c3c2CCCC3)[nH]n1`, the growth in [1] is 34.8%; in assay [2], 63.7%; in assay [3], 60.3%; in assay [4], 64.6%; in assay [5], 65.7%; in assay [6], 57.1%. For the same molecule, the growth in assay [7] is 76.9%; in assay [8] it was 50.7%; in assay [9] it was 58.4%; in assay [10] it was 29.1%; in assay [11], 60.8%; in assay [12], 75%. Further, the growth in assay [13] was 50.7%; in [14], 36%; in assay [15] it was 32.6%; in assay [16], 27.6%; in [17], 16.2%; in [18], 46.7%. The growth in [19] is 67.8%.

As for `O=C1/C(=C/C=C/c2ccco2)SC(=S)N1C1CCCCC1`, the growth in assay [1] was 79.2%; in assay [2], 85.3%; in assay [3] it was 103%; in assay [4], 93.9%; in [5], 84%; in assay [6], 92.9%. Besides, the growth in assay [7] is 58.4%; in [8] it was 56.7%; in assay [9] it was 103%; in assay [20], 72.5%; in assay [11], 93%; in assay [13], 85.6%. Besides, the growth was 106% in [14]; 96% in [15]; 93.1% in assay [16]; 91.2% in [18]; 90.5% in [19].

Values taken from PubChem BioAssay (NCI).
